{"source": "PubChem BioAssay (EPA / NIEHS)", "note": "Active and inactive are the calls of the source. The calls were made as follows: active = hit-call score of the fitted dose curve at least 0.9, where 1 is the maximum; inactive = score below 0.9."}
{"assay": "APR_HepG2_MicrotubuleCSK_72hr: Apredica 72-hour HepG2 Assay for Microtubule CSK Stabilty (AID 2282919)", "settings": "HepG2 microtubule cytoskeleton, high-content imaging, actives raise or lower the signal", "description": "APR_HepG2_72hr is a cell-based, multiplexed-readout assay that uses HepG2, a human liver cell line, with measurements taken at 72 hours after chemical dosing in a 384-well plate.APR_HepG2_MicrotubuleCSK_72hr is one of 10 assay component(s) measured or calculated from the APR_HepG2_72hr assay. It is designed to make measurements of protein conformation, a form of conformation reporter, as detected with fluorescence intensity signals by HCS Fluorescent Imaging technology.Data from the assay component APR_HepG2_MicrotubuleCSK_72hr was analyzed into 1 assay endpoint. This assay endpoint, APR_HepG2_MicrotubuleCSK_72hr, was analyzed with bidirectional fitting relative to DMSO as the negative control and baseline of activity. Using a type of conformation reporter, measures of protein for gain or loss-of-signal activity can be used to understand the signaling at the cellular-level. Furthermore, this assay endpoint can be referred to as a primary readout, because this assay has produced multiple assay endpoints where this one serves a signaling function. To generalize the intended target to other relatable targets, this assay endpoint is annotated to the cell morphology intended target family, where the subfamily is cell conformation.\nCells were treated with dimethyl sulfoxide (DMSO) as a solvent control at a final concentration of 0.5% v/v or with compounds in DMSO with a resulting final DMSO concentration of 0.5% v/v. Compound treatment was done at concentrations of 0.39, 0.78, 1.56, 3.12, 6.24, 12.5, 25, 50, 100, and 200 uM in duplicate on each plate. Cells were treated with compounds for 1, 24, or 72 hr. Carbonyl […] m-chloro-phenylhydrazone (CCCP) and taxol were used as positive controls for mitochondrial function and cytoskeletal stability, respectively; DMSO served as the negative control for this experiment. Cells were fixed by the direct addition of 50 uL formaldehyde in Hank's Balanced Salt Solution (HBSS) to a final concentration of 3.7%. After incubation in the fixation medium for 30 min at room temperature (293-298 K), cells were rinsed twice with HBSS and treated with cell permeabilization buffer (16 uL of 0.5% Triton X-100) for 10 min at room temperature (293-298 K) before labeling. For mitochondrial membrane potential and mitochondrial measurements, pre-fixed cells were incubated with 50 uL of MitoTracker Red CMXRos (Invitrogen) at a concentration of 250 nM for 30 min before fixation. In the remaining cases, post-fixed cells were labeled by incubation with a multiplexed mixture of primary antibodies in HBSS for 60 min at room temperature (293-298 K) to detect immunoreactivity of c-Jun (1:500), phospho-histone H3 (1:100), phospho-histone H2A.x (1:200), p53 (1:400), alpha-tubulin (1:200) and Hoechst 33342 (2 ug/mL). Cells were labeled for multiplexed imaging on two separate plates: a) Hoechst 33342, MitoTracker Red, phospho-histone H3, and alpha-tubulin, and b) Hoechst 33342, phospho-histone H2A.x, and c-Jun. A final rinse with HBSS (50 uL) was performed before analysis. The primary and secondary antibodies for the proteins were phospho-histone H3 (rabbit anti-phospho-histone H3 and FITC-donkey anti-rabbit IgG), phospho-histone H2A.x (mouse anti-phospho-histone H2A.x and FITC-donkey anti-mouse IgG), c-Jun (rabbit anti-phospho-c-Jun and Cy3-donkey anti-rabbit IgG), p53 (sheep anti-p53 and Cy5-donkey anti-sheep IgG), alpha-tubulin (mouse anti-alpha-tubulin and Cy5-donkey anti-mouse IgG). These antibodies are available as the CellCiphr HepG2 assay kit (Millipore).Digital images of each well were captured using a Cellomics ArrayScan VTI (Thermo Scientific Cellomics) (0.8 NA objective, 0.63x optical coupler, and XF-93 filter set) at 20x magnification. The images were acquired using the autofocus feature of the ArrayScan instrument, which entails the following steps. First, the camera focuses on channel 1 (Hoechst 33342), where nuclei are identified. Second, a Z offset of 1 um is used for capturing mitochondria (MitoTracker Red). […]"}
{"smiles": "COP(N)(=O)SC", "note": "(stereo not given)", "outcome": "inactive"}
{"smiles": "COc1cnc(OC)n2nc(NS(=O)(=O)c3c(OCC(F)F)cccc3C(F)(F)F)nc12", "outcome": "inactive"}
{"smiles": "CNC(=O)ON=CC(C)(C)SC", "outcome": "inactive"}
{"smiles": "CCCCNC(=O)n1c(NC(=O)OC)nc2ccccc21", "outcome": "inactive"}
{"smiles": "O=C(Nc1ccccc1)Nc1ccnc(Cl)c1", "AC50": "32.5 µM (active)"}
{"smiles": "COc1nc(NC(C)C)nc(NC(C)C)n1", "outcome": "inactive"}
{"smiles": "COC(=O)C=C(C)OP(=O)(OC)OC", "outcome": "inactive"}
{"smiles": "C=CCC1=C(C)C(OC(=O)C2C(C=C(C)C)C2(C)C)CC1=O", "note": "(stereo not given)", "outcome": "inactive"}
{"smiles": "Fc1ccc(Oc2ccnc3cc(Cl)cc(Cl)c23)cc1", "outcome": "inactive"}
{"smiles": "CC1=C(C(=O)Nc2ccccc2)SCCO1", "outcome": "inactive"}
{"smiles": "CCNc1nc(Cl)nc(NCC)n1", "outcome": "inactive"}
{"smiles": "CC1COC(Cn2cncn2)(c2ccc(Oc3ccc(Cl)cc3)cc2Cl)O1", "note": "(stereo not given)", "AC50": "32.6 µM (active)"}
{"smiles": "CS/C(C)=N/OC(=O)N(C)SN(C)C(=O)O/N=C(\\C)SC", "outcome": "inactive"}
{"smiles": "CC(Oc1ccc(Cl)cc1Cl)C(=O)O", "note": "(stereo not given)", "outcome": "inactive"}
{"smiles": "COc1ccc(C(c2ccc(OC)cc2)C(Cl)(Cl)Cl)cc1", "AC50": "71 µM (active)"}
{"smiles": "CON(C)C(=O)Nc1ccc(Cl)c(Cl)c1", "outcome": "inactive"}
{"smiles": "Cc1ccc(-c2c(Cl)nc(C#N)n2S(=O)(=O)N(C)C)cc1", "AC50": "65.3 µM (active)"}
{"smiles": "Cc1cc(Cl)ccc1OCC(=O)O", "outcome": "inactive"}
{"smiles": "CCc1nn(C)c(C(=O)NCc2ccc(C(C)(C)C)cc2)c1Cl", "AC50": "0.0488 µM (active)"}
{"smiles": "C=CC1(C)OC(=O)N(c2cc(Cl)cc(Cl)c2)C1=O", "note": "(stereo not given)", "outcome": "inactive"}
{"smiles": "CCNc1nc(Cl)nc(NC(C)C)n1", "outcome": "inactive"}
{"smiles": "COC(=O)C(C)Oc1ccc(Oc2ccc(Cl)cc2Cl)cc1", "note": "(stereo not given)", "outcome": "inactive"}
{"smiles": "CCCCOC(=O)c1ccccc1C(=O)OCCCC", "outcome": "inactive"}
{"smiles": "CN(C)C(=S)SSC(=S)N(C)C", "AC50": "3.39 µM (active)"}
{"smiles": "COP(=S)(OC)Oc1nc(Cl)c(Cl)cc1Cl", "outcome": "inactive"}
{"smiles": "C#CCOS(=O)OC1CCCCC1Oc1ccc(C(C)(C)C)cc1", "note": "(stereo not given)", "AC50": "2.25 µM (active)"}
{"smiles": "Oc1ccccc1-c1ccccc1", "outcome": "inactive"}
{"smiles": "CCCN(CCC)c1c([N+](=O)[O-])cc(S(N)(=O)=O)cc1[N+](=O)[O-]", "outcome": "inactive"}
{"smiles": "N#Cc1cc(Br)c(O)c(Br)c1", "outcome": "inactive"}
{"smiles": "CO/C=C(/C(=O)OC)c1ccccc1Oc1cc(Oc2ccccc2C#N)ncn1", "outcome": "inactive"}
{"smiles": "O=C(O)COc1nc(Cl)c(Cl)cc1Cl", "outcome": "inactive"}
{"smiles": "C=CCC1=C(C)[C@@H](OC(=O)[C@@H]2[C@@H](C=C(C)C)C2(C)C)CC1=O", "AC50": "79.5 µM (active)"}
{"smiles": "CCCC1COC(Cn2cncn2)(c2ccc(Cl)cc2Cl)O1", "note": "(stereo not given)", "AC50": "77.7 µM (active)"}
{"smiles": "CC(C)C1(C)N=C(c2nc3ccccc3cc2C(=O)O)NC1=O", "note": "(stereo not given)", "outcome": "inactive"}
{"smiles": "CCON=C(CC)C1=C(O)CC(c2c(C)cc(C)cc2C)CC1=O", "note": "(stereo not given)", "outcome": "inactive"}
{"smiles": "COc1nc(C)nc(NC(=O)NS(=O)(=O)c2ccccc2Cl)n1", "outcome": "inactive"}
{"smiles": "CCCCC(CC)COC(=O)c1ccccc1C(=O)OCC(CC)CCCC", "note": "(stereo not given)", "outcome": "inactive"}
{"smiles": "N#CC(CCc1ccc(Cl)cc1)(Cn1cncn1)c1ccccc1", "note": "(stereo not given)", "outcome": "inactive"}
{"smiles": "CNC(=S)S", "AC50": "26.2 µM (active)"}
{"smiles": "CC(C)(C)c1ccc(CSc2cnn(C(C)(C)C)c(=O)c2Cl)cc1", "AC50": "7.56 µM (active)"}
